# Test results as given in the supplement of paper PMC12645437, “Orthogonal IMiD-Degron Pairs Induce Selective Protein Degradation in Cells” (ACS Chemical Biology, 2025).
# Whole data set: some 8,300 sequences, median “log2 fold change of degron read counts, EGFP-low vs EGFP+ sorted cells (limma voom), compound-induced degradation” near -1.1, cut for the highest 2% near 3.2. For the sample, the highest values were picked, then their nearest neighbours and some sequences at random.
# T1: CRBN, Q96SW2
# T1 chain: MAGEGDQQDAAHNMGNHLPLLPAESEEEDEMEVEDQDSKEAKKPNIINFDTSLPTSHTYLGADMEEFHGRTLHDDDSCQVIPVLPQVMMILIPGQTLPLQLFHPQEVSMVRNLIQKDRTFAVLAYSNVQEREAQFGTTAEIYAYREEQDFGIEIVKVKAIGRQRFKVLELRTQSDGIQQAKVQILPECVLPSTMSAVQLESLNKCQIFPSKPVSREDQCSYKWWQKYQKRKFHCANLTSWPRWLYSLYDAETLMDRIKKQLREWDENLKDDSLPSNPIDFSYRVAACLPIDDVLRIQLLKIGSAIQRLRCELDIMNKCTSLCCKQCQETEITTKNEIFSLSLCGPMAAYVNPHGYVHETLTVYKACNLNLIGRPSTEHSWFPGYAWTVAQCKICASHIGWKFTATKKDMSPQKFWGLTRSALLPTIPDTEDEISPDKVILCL
# Biological target: T1, CRBN, Q96SW2
# Experiment: log2 fold change of degron read counts, EGFP-low vs EGFP+ sorted cells (limma voom), compound-induced degradation; higher = more compound-induced degradation of the degron-EGFP fusion; degrons are variants of IKZF1/3 zinc finger 2; compound dose not given here
# Conditions: Jurkat, 18 h
# [1] = compound: compound 19 (5-tert-butyl-thalidomide)
# [2] = compound: compound 22 (5-morpholino-thalidomide)
# [3] = compound: compound 33 (diphenyl IMiD analogue)
# 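Also: pooled lentiviral library of zinc finger degron-EGFP fusions in mCherry-positive Jurkat cells, FACS-sorted after compound exposure, with degron abundance counted by next-generation sequencing.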
sequence,measurement,setting,value
"LCCEICGFECTQKGNLLRHIKL [46L_47C_49E_50I_52G_53F_54E_55C_67L_, Q9UKT9]",log2 fold change of degron read counts,[1],-0.329
same,log2 fold change of degron read counts,[2],-0.269
same,log2 fold change of degron read counts,[3],-0.566
same,log2 fold change of degron read counts,compound: thalidomide,0.603
"FHCNQCGAKFTQKGNLLRHIKL [46F_47H_49N_50Q_52G_53A_54K_55F_67L_, Q9UKT9]",log2 fold change of degron read counts,[1],-1.43
same,log2 fold change of degron read counts,[2],-1.66
same,log2 fold change of degron read counts,[3],-2.35
same,log2 fold change of degron read counts,compound: thalidomide,-1.73
"FLCDVCGAAFTQKGNLLRHIKL [46F_47L_49D_50V_52G_53A_54A_55F_67L_, Q9UKT9]",log2 fold change of degron read counts,[1],-0.47
same,log2 fold change of degron read counts,[2],-1.3
same,log2 fold change of degron read counts,[3],0.2
same,log2 fold change of degron read counts,compound: thalidomide,-0.799
"FFCEICGRCFTQKGNLLRHIKL [46F_47F_49E_50I_52G_53R_54C_55F_67L_, Q9UKT9]",log2 fold change of degron read counts,[1],0.787
same,log2 fold change of degron read counts,[2],0.568
same,log2 fold change of degron read counts,[3],0.232
same,log2 fold change of degron read counts,compound: thalidomide,-0.767
"LACPICGFACTQKGNLLRHIKL [46L_47A_49P_50I_52G_53F_54A_55C_67L_, Q9UKT9]",log2 fold change of degron read counts,[1],3.6
same,log2 fold change of degron read counts,[2],2.95
same,log2 fold change of degron read counts,[3],2.05
same,log2 fold change of degron read counts,compound: thalidomide,2.43
"LTCPICGFACTQKGNLLRHIKL [46L_47T_49P_50I_52G_53F_54A_55C_67L_, Q9UKT9]",log2 fold change of degron read counts,[1],2.49
same,log2 fold change of degron read counts,[2],3.12
same,log2 fold change of degron read counts,[3],2.65
same,log2 fold change of degron read counts,compound: thalidomide,3.02
"LCCPICGFACTQKGNLLRHIKL [46L_47C_49P_50I_52G_53F_54A_55C_67L_, Q9UKT9]",log2 fold change of degron read counts,[1],2.49
same,log2 fold change of degron read counts,[2],2.68
same,log2 fold change of degron read counts,[3],2.8
same,log2 fold change of degron read counts,compound: thalidomide,2.77
"LVCPICGFACTQKGNLLRHIKL [46L_47V_49P_50I_52G_53F_54A_55C_67L_, Q9UKT9]",log2 fold change of degron read counts,[1],1.96
same,log2 fold change of degron read counts,[2],3.25
same,log2 fold change of degron read counts,[3],2.26
same,log2 fold change of degron read counts,compound: thalidomide,3.56
"LSCPICGFACTQKGNLLRHIKL [46L_47S_49P_50I_52G_53F_54A_55C_67L_, Q9UKT9]",log2 fold change of degron read counts,[1],2.81
same,log2 fold change of degron read counts,[2],2.91
same,log2 fold change of degron read counts,[3],2.59
same,log2 fold change of degron read counts,compound: thalidomide,2.54
"LKCPICGFACTQKGNLLRHIKL [46L_47K_49P_50I_52G_53F_54A_55C_67L_, Q9UKT9]",log2 fold change of degron read counts,[1],1.2
same,log2 fold change of degron read counts,[2],-0.283
same,log2 fold change of degron read counts,[3],-0.872
same,log2 fold change of degron read counts,compound: thalidomide,1.19
"LFCPICGFACTQKGNLLRHIKL [46L_47F_49P_50I_52G_53F_54A_55C_67L_, Q9UKT9]",log2 fold change of degron read counts,[1],3.05
same,log2 fold change of degron read counts,[2],3.52
same,log2 fold change of degron read counts,[3],2.44
same,log2 fold change of degron read counts,compound: thalidomide,1.94
"LECPICGFACTQKGNLLRHIKL [46L_47E_49P_50I_52G_53F_54A_55C_67L_, Q9UKT9]",log2 fold change of degron read counts,[1],1.75
same,log2 fold change of degron read counts,[2],-0.131
same,log2 fold change of degron read counts,[3],2.17
same,log2 fold change of degron read counts,compound: thalidomide,3.17
"LDCPICGFACTQKGNLLRHIKL [46L_47D_49P_50I_52G_53F_54A_55C_67L_, Q9UKT9]",log2 fold change of degron read counts,[1],0.373
same,log2 fold change of degron read counts,[2],-0.371
same,log2 fold change of degron read counts,[3],0.648
same,log2 fold change of degron read counts,compound: thalidomide,1.61
"LYCPICGFACTQKGNLLRHIKL [46L_47Y_49P_50I_52G_53F_54A_55C_67L_, Q9UKT9]",log2 fold change of degron read counts,[1],2.98
same,log2 fold change of degron read counts,[2],3.33
same,log2 fold change of degron read counts,[3],2.6
same,log2 fold change of degron read counts,compound: thalidomide,1.77
"LRCPICGFACTQKGNLLRHIKL [46L_47R_49P_50I_52G_53F_54A_55C_67L_, Q9UKT9]",log2 fold change of degron read counts,[1],2.16
same,log2 fold change of degron read counts,[2],2.14
same,log2 fold change of degron read counts,[3],2.39
same,log2 fold change of degron read counts,compound: thalidomide,2.57
"LNCPICGFACTQKGNLLRHIKL [46L_47N_49P_50I_52G_53F_54A_55C_67L_, Q9UKT9]",log2 fold change of degron read counts,[1],2.3
same,log2 fold change of degron read counts,[2],1.32
same,log2 fold change of degron read counts,[3],1.06
same,log2 fold change of degron read counts,compound: thalidomide,1.78
